Measurements reported in PubChem BioAssay (NCI).
About 83,000 compounds went through this panel and 20% of them were active in at least one assay; those are over-represented in the sample as a whole.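 Interpretation: 100, growth as untreated; towards 0, rising growth inhibition; 0, no net growth; 0 to -100, cell death. Compounds scoring below 10 were considered active.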 Values without a mark were called inactive. The source made the active and inactive calls.

Each molecule was assayed on UO-31 renal (assay: NCI-60 one-dose screen, 48 h (100 = growth as untreated, 0 = no growth, -100 = all killed)). Settings: 10 µM unless noted.
`O=C(COc1ccc(NC(=O)Nc2ccc(Cl)cc2)cc1)N/N=C/c1ccccc1` was tested, and the growth was -14% (active).
For `COc1cc(/C=C/C(=O)c2ccccc2)ccc1Oc1nc(Nc2ccc(F)cc2)nc(N(C)C)n1`, the growth was 27.3%.
With `CN(C)CCCNC(=O)c1cc(NC(=O)c2cc(NC(=O)c3ccc(/C=C/c4ccccc4)cc3)cn2C)cn1C` the growth was 66.6%.
For `COc1ccc(C(=O)/C=C/c2ccc(Oc3nc(Nc4ccc(F)cc4)nc(N(C)C)n3)c(OC)c2)cc1`, the growth was 42.9%.
Molecule `CN(C)CCOc1ccc(C(=O)C2[C@H](c3ccc(Cl)cc3)[C@@H](c3ccccc3)NC23C(=O)Nc2ccc(Br)cc23)cc1` (stereo partly drawn) has a growth of 32.8%.
Molecule `COc1ccc(-c2ccc(SCC(=O)NCCc3ccc(S(N)(=O)=O)cc3)nn2)cc1` has a growth of 76.8%.
`Cc1nc(Nc2ncc(C(=O)Nc3c(C)cccc3Cl)s2)cc(N2CCN(CCCNC(=O)COc3ccc(C4CCC(=O)NC4=O)cc3)CC2)n1` (stereo not drawn) showed a growth of 38.4%.
With `C=C1CCC2C3(C)COC(c4ccc(F)cc4)OC3CCC2(C)C1C/C=C1/C(=O)OCC1O` (stereo not drawn) the growth was -90.6% (active).
`O=c1onc(-c2cc3ccccc3nc2Cl)n1-c1cccc2ccccc12` showed a growth of 38.2%.
`O=C1NC(=O)/C(=C/c2ccccc2OCc2cc3ccccc3nc2Cl)S1` was tested, and the growth was 71.9%.
Molecule `O=C(COc1ccc(NC(=O)Nc2ccc(Cl)c(Cl)c2)cc1)N=Nc1c(O)[nH]c2ccc(Br)cc12` has a growth of 51.1%.
`COc1cccc(/C=C/c2nc3ccccc3c(=O)n2CC(=O)Nc2ccc(Cl)cc2)c1` was tested, and the growth was 16%.
With `COc1ccc(C(=O)/C=C/c2cccc(Cl)c2)cc1S(N)(=O)=O` the growth was -67.6% (active).
`COc1cc(C2CC(c3cc(OC)c(OC)c(OC)c3)=NN2c2ccccc2)ccc1OCc1ccc(C)cc1` (stereo not drawn) was tested, and the growth was 84.8%.
Molecule `CCOP(=O)(OCCCl)c1nc(-c2ccc(C)cc2)oc1NCc1ccccc1` (stereo not drawn) has a growth of 52.5%.
With `Cc1ccccc1[C@H]1C(C(=O)c2ccc(Cl)cc2)C2(N[C@@H]1c1ccccc1)C(=O)Nc1ccccc12` (stereo partly drawn) the growth was 0.424% (active).
For `Cc1ccccc1[C@H]1C(C(=O)c2ccc(Cl)cc2)C2(N[C@@H]1c1ccccc1)C(=O)Nc1ccc(Br)cc12` (stereo partly drawn), the growth was 14.1%.
In the case of `Cc1cc(=O)oc2cc(OCCOc3ccc(/C=C/C(=O)Nc4ccccc4N)cc3)ccc12`, the growth is reported as 7.73% (active).
`COc1cccc(/C=C/C(=O)c2ccc(OC)c(S(N)(=O)=O)c2)c1` was tested, and the growth was 2.53% (active).
Molecule `Cn1cc(NC(=O)c2cc(NC(=O)c3ccc(/C=C/c4ccccc4)cc3)cn2C)cc1C(=O)NCCCN1CCOCC1` has a growth of 61.6%.
With `CN1CCN(Cc2ccc(C(=O)Nc3cccc(C#Cc4cccc5[nH]nc(N)c45)c3)cc2C(F)(F)F)CC1` the growth was -98.2% (active).
In the case of `CCCn1cc(-c2nc(Nc3ccc(C(=O)NCCCCNc4cccc5c4C(=O)N(C4CCC(=O)NC4=O)C5=O)cc3)nc3[nH]ccc23)cn1` (stereo not drawn), the growth is reported as 73.9%.
`COc1c(F)ccc(C(=O)Nc2ccc3nc(NC(=O)C4CCCN(S(=O)(=O)c5ccc(C(F)(F)F)cc5)C4)sc3c2)c1F` (stereo not drawn) showed a growth of 55.3%.
With `Cn1nc(C(F)(F)F)cc1-c1cc(Cl)c(COc2ccc(Cl)cc2)c(-c2ccc(Cl)c(C(F)(F)F)c2)c1O` the growth was -48.4% (active).
For `COc1ccc(C(=O)/C=C/c2ccccc2Br)cc1S(N)(=O)=O`, the growth was -65.2% (active).
In the case of `COc1ccc2c(c1)c(/C=N/Nc1ccc3ccccc3n1)cn2C`, the growth is reported as -31.3% (active).
With `COc1c(F)ccc(C(=O)Nc2ccc3nc(NC(=O)C4CCCN(S(=O)(=O)c5ccc(Br)c(F)c5)C4)sc3c2)c1F` (stereo not drawn) the growth was 72.1%.
For `COc1cc(OC)cc(-c2cc3ccc(N(C)C)cc3c(=O)[nH]2)c1`, the growth was 52.4%.
`Clc1cccc(-c2ccc(OCCCN3CCN(c4ccncc4)CC3)cc2)c1` was tested, and the growth was 30.4%.
Molecule `CC12CC[C@@H]3[C@]4(C)COC(c5cn[nH]c5-c5ccc(Br)cc5)O[C@@H]4CC[C@@]3(C)[C@@H]1CC(C1=CCOC1=O)O2` (stereo partly drawn) has a growth of 25.1%.
`CC12CC[C@@H]3[C@]4(C)COC(c5cn[nH]c5-c5cccc(Cl)c5)O[C@@H]4CC[C@@]3(C)[C@@H]1CC(C1=CCOC1=O)O2` (stereo partly drawn) showed a growth of 16.4%.
For `CCCSc1nc(Nc2ccc(S(N)(=O)=O)cc2)c(C#N)c(-c2ccc(Cl)cc2)n1`, the growth was -68.6% (active).
`COc1ccc(-c2nc3ccc(C(=O)NN4C(=O)c5ccc([N+](=O)[O-])cc5C4=O)cc3[nH]2)cc1` was tested, and the growth was 88.6%.
